Assay results reported in paper PMC4336329 (PLoS ONE, 2015).
The whole screen tested about 310,000 compounds, of which about 14,000 (4.5%) showed an effect of 50% or more. Effects have a minus sign here. What follows is part of a selection rich in strong results, with near analogues and random picks from the rest.

target: human ether-à-go-go-related gene (hERG) potassium channel (human, UniProt Q12809); test: primary screen, population patch clamp on CHO cells stably expressing hERG; higher = less effect of the substance
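Note: peak tail current of the secondary pulse compared with the same well before compound.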

human ether-à-go-go-related gene (hERG) potassium channel, sequence (Q12809 whole entry, looked up): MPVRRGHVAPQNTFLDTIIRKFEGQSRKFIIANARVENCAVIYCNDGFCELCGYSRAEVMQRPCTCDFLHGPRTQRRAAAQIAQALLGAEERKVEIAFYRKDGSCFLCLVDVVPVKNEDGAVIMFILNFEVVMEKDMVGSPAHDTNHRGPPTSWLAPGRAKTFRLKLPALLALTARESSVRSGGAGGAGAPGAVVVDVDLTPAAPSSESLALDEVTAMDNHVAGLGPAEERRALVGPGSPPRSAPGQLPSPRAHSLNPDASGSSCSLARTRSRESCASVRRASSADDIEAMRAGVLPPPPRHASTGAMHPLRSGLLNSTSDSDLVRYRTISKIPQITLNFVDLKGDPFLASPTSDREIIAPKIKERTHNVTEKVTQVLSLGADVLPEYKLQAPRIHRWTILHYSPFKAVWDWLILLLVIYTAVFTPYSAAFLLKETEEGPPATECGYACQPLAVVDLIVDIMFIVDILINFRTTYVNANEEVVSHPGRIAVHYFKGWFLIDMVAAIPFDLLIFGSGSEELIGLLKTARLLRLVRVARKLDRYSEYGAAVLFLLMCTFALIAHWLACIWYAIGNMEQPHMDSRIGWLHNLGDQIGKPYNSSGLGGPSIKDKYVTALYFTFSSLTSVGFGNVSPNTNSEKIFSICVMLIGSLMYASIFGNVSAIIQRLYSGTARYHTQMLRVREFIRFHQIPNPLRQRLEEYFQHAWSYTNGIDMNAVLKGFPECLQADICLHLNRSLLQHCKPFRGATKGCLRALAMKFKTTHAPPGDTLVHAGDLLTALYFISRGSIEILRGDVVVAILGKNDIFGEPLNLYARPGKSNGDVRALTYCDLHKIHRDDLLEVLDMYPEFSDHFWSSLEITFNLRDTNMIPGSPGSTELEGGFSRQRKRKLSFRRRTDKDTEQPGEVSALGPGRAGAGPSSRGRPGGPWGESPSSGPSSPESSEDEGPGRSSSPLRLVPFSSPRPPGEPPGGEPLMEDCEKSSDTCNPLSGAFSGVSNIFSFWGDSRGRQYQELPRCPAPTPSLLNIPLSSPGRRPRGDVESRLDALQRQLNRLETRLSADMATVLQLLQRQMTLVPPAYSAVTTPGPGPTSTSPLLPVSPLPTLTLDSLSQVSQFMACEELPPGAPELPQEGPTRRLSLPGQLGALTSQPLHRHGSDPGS

SMILES	hERG current change (%, negative = inhibition) at 10uM
O=C(NCCN1CCN(S(=O)(=O)c2ccc(F)cc2)CC1)C(=O)NCc1ccccc1	0.451%
CCCCCOc1ccc(CSC(=N)N)cc1[N+](=O)[O-].Cl	-56.7%
COc1ccc(CNC(=O)c2cc(=O)c3cc(C)c(C)cc3o2)cc1	19.3%
O=C(O)c1ccc(SCc2cnc(Cl)s2)cc1	-70%
Cc1cc2c(ncn2C(C)C)c(N)c1C	-9.87%
O=P(O)(CCc1ccccn1)CN1CCCCC1	-67.6%
CCCNC(=O)c1ccc2c(=O)n3c(-c4ccc(C)cc4)csc3nc2c1	5.26%
CC(C(=O)Nc1ccc(C#N)cc1)N1CCN(C(=O)C2CC2)CC1 (stereo not drawn)	-61.2%
Cc1cccc(C)c1NS(=O)(=O)c1c(C)[nH]c(=O)[nH]c1=O	-14.2%
CCCCOC(=O)C(C#N)c1nc2ccccc2nc1N1CCN(Cc2ccc3c(c2)OCO3)CC1 (stereo not drawn)	-7.01%
CCN(CC)CCCn1c2c(c(SCC(=O)Nc3ccc(OC(F)(F)F)cc3)nc1=O)CCC2	-67.7%
Cc1nnc2ccc(-c3cccc(NS(C)(=O)=O)c3)nn12	-17.1%
CCOC(=O)c1c(C)[nH]c(C)c1S(=O)(=O)N(C)CC(=O)Nc1cc(C)ccc1OC	-24.7%
NC(=O)C1CCN(C(=O)COc2ccc3c(c2)oc(=O)c2ccccc23)CC1	3.62%
O=C(NCC1CCCO1)c1ccc(Oc2ccc([N+](=O)[O-])cc2)cc1 (stereo not drawn)	-60.8%
COc1ccc(S(=O)(=O)N2CCC(N3CCCCC3)CC2)cc1	-11.7%
O=C(CSc1nnc(-c2cccnc2)n1-c1ccccc1)Nc1ccccn1	-41%
Cc1sc2ncn(CC(=O)N3CCN(c4ccc(F)cc4)CC3)c(=O)c2c1S(=O)(=O)N1CCOCC1	-64.3%
CC1CCC/C(=C\Nc2ccc(O)cc2)C1=O (stereo not drawn)	-0.0111%
NC(=O)CSc1cn(Cc2ccc(F)cc2)c2ccccc12	2.24%
CC(C)(C)OC(=O)N1CCC[C@H]1c1nnc(SCc2c(Cl)cccc2Cl)o1	-57.5%
CC1CN(C(=O)COC(=O)c2ccc(O)cc2)CC(C)O1 (stereo not drawn)	17.4%
Cc1ccc2[nH]c(=O)c(CN(CC3CCCO3)C(=S)NCc3ccco3)cc2c1 (stereo not drawn)	-8.49%

SMILES	hERG current change (%, negative = inhibition) at 10uM
Cc1ccc(NC(=S)N(CCN2CCCCC2)Cc2ccco2)cc1C	-80.3%
Cc1ccc2cc(CN(CCc3ccccc3)C(=S)NCCCN(C)C)c(=O)[nH]c2c1	-72%
COc1ccc(-[n+]2c(-c3ccccc3)cc(-c3ccc(C)cc3)cc2-c2ccccc2)cc1.[O-][Cl+3]([O-])([O-])[O-]	-77.7%
Br.Clc1ccc(C2=CSC3=NCCN23)cc1Cl	-48.2%
Cc1cccc(N(C(=O)CNC(=O)c2cccs2)C(C(=O)NC2CCCC2)c2cccnc2)c1 (stereo not drawn)	1.66%
CCOC(=O)c1cccc(NC(=O)CSc2nnc(COc3ccc(Cl)cc3)o2)c1	16.3%
COc1cc(Cl)c(C)cc1NC(=O)CSc1nnc(-c2ccco2)n1CC(C)C	-62.1%
CCOC(=O)c1sc2ncn(C(CC)C(=O)OC)c(=O)c2c1C (stereo not drawn)	9.35%
C=CCn1c(Cc2cccs2)nnc1SCC(=O)Nc1cc(OC)cc(OC)c1	-27.8%
COc1cccc(-c2cccc(NC(=O)C3CCN(Cc4ccc(C)o4)CC3)c2)c1	-39.4%
COC(=O)c1ccc(N2C(=O)C3CC(C)=C(C)CC3C2=O)cc1 (stereo not drawn)	3.73%
CC(C)c1nc2sc3c(c2c(=O)[nH]1)CC(C)(C)OC3	17.7%
FC(F)(F)c1cccc(CN2CCCCCC2)c1	2.33%
CCc1ccc(Nc2nnc(SCc3cc(=O)n4ccsc4n3)s2)cc1	-11.5%
COc1cccc(CN2CC(C(=O)N3CCCC3)CCC2=O)c1 (stereo not drawn)	19.4%
COc1ccc(OCC(O)CN2CCN(c3ccc(Cl)cc3)CC2)cc1 (stereo not drawn)	-30.7%
CC(C)(C#N)NC(=O)c1ccco1	4.37%
COc1ccc(S(=O)(=O)N2N=C(c3cccc(NS(C)(=O)=O)c3)CC2c2ccco2)cc1 (stereo not drawn)	-3.61%
COc1cccc(N2CCN(CC(=O)Nc3ccc(S(=O)(=O)N4CCCCCC4)cc3)CC2)c1	-21.9%
O=C(NCc1cccnc1)c1nc(-c2ccccc2)n(-c2ccccc2)n1	-14.7%
COCCCNC(=O)Cn1nnc(-c2ccc(NC(=O)c3ccccc3F)cc2)n1	-2.44%
NC(=O)C1CCN(CC(=O)Nc2nccs2)CC1	10.9%
COc1ccc(C(=O)Nc2ccnn2C2CCN(Cc3ccncc3)CC2)cc1	-8.86%

SMILES	hERG current change (%, negative = inhibition) at 10uM
N#CC1(NC(=O)COC(=O)c2ccc(-c3ccc(O)cc3)cc2)CCCCC1	7.22%
CCOc1ccc(CCNC(=O)CCS(=O)(=O)c2ccc(Br)cc2)cc1OCC	13.8%
CN(C)c1nc(N)c([N+](=O)[O-])c(NCC2CCCO2)n1 (stereo not drawn)	7.07%
Cc1cc([N+](=O)[O-])nn1CC(=O)Nc1ccccn1	5.51%
Cc1ccc(S(=O)(=O)N(C)c2ccc(OC(=O)CN3C(=O)NC4(CCCC4)C3=O)cc2)cc1C	9.26%
COc1ccccc1/C=C/C=N/N1CCN(Cc2ccccc2)CC1	-8.94%
CCOC(=O)N1CCN(C(=O)CNC(=O)c2ccc(Br)o2)CC1	11.7%
COc1cc(C(CC(=O)N2CCN(c3ccccc3)CC2)c2c(OC)cc(OC)c3ccc(=O)oc23)cc(OC)c1OC (stereo not drawn)	-29%
CCn1c(SCc2ccc([N+](=O)[O-])cc2)nnc1C(C)NC(=O)c1ccc(C)cc1 (stereo not drawn)	-33.6%
Fc1ccccc1NC(=S)N(CCN1CCCCC1)Cc1ccco1	-51.2%
CC1(OC(=O)C2CCCC2)C(=O)C=C2C=C(c3ccsc3)N(CCCCO)C=C2C1=O (stereo not drawn)	1.16%
CCOC(=O)C1=C(N)OC2=C(C(=O)CCC2)C1c1cccs1 (stereo not drawn)	1.13%
OCCNc1ncnc2c1c(-c1ccccc1)c(-c1ccccc1)n2Cc1ccco1	-44.9%
Cc1ccc(NC(=O)COC(=O)CNC(=O)c2cccc([N+](=O)[O-])c2)cc1S(=O)(=O)N1CCCCCC1	-49.1%
OCC1(Cc2ccc(Cl)cc2)CCN(Cc2ccc(F)c(F)c2)CC1	-68.6%
COc1ccccc1CC1C(=O)C2CCN1CC2 (stereo not drawn)	14.5%
Cc1ccccc1NC(=S)N(CCN1CCCCC1)Cc1ccco1	-30.2%
CN1/C(=C\C=Nc2ccc3ccccc3c2)C(C)(C)c2ccccc21	-74.8%
CC(=O)Nc1ccccc1C(=O)OCC(=O)c1ccccc1Cl	-12%
CCCOP(=O)(c1ccc(N(C)C)cc1)C(O)c1ccc(Cl)cc1 (stereo not drawn)	9.5%
Cc1ccc(C(=O)NCc2ccccn2)o1	4.94%
CN(C)CCN(Cc1ccco1)C(=O)c1oc2ccccc2c1NC(=O)COc1ccccc1	-88.7%
C=CCn1c2ccccc2c2nnc(SCC(=O)Nc3cc(C)on3)nc21	-8.39%

SMILES	hERG current change (%, negative = inhibition) at 10uM
O=C(NCCS(=O)(=O)c1ccc(Br)cc1)c1ccc(Cl)cc1	-2.62%
CCC(C)NC(=O)CN(c1ccc(Cl)c(Cl)c1)S(C)(=O)=O (stereo not drawn)	3.62%
COc1ccc(C(=O)Nc2ncc(C)s2)cc1S(=O)(=O)N1CCCC1	17.5%
N#Cc1ccccc1OCc1cccc(S(=O)(=O)N2CCOCC2)c1	-38.9%
O=C1C(=O)N(c2ccccn2)C(c2ccc(Br)cc2)/C1=C(/O)c1ccc(Br)cc1 (stereo not drawn)	-47.8%
CCOC(=O)N1CCN(CC(O)COc2ccccc2C(C)CC)CC1.Cl (stereo not drawn)	0.934%
CCNC(=S)N/N=C/c1cccs1	6.26%
Cc1ncc(CN2CCCC(C(=O)c3ccc(C(C)(C)C)cc3)C2)s1 (stereo not drawn)	-72.8%
COc1cc(CN2CCN(Cc3ccc(C(F)(F)F)cc3)CC2)cc(OC)c1OC.O=C(O)C(=O)O	-54.1%
CCOc1ccc(-n2c(C)nc3cc(C(=O)NCC4CCCO4)ccc32)cc1 (stereo not drawn)	-15.2%
Cc1cc(=O)oc2cc(OCC(=O)OCc3nnc(-c4ccccc4)o3)ccc12	14.3%
O=c1cc(CN2CCN(S(=O)(=O)/C=C/c3ccccc3)CC2)c2ccc(O)cc2o1	-76.8%
COc1ccc(CCN(C)C2CCCN(C(=O)c3ccnn3C)C2)cc1OC (stereo not drawn)	-21.1%
CCOc1ccccc1C(=O)N(C)CC(=O)Nc1ccc(OC)cc1	12%
COC(=O)CSc1nc(NC(C)=O)nc(C)c1Br	9.72%
Cc1cc(-c2ccccc2)cc(-c2ccccc2)[n+]1C.[Cl-]	-13.6%
COC(=O)c1cc(S(=O)(=O)NCC2CCN(Cc3ccc(F)cc3)CC2)cn1C	-19.6%
COc1ccc(CC(=O)N/N=C/c2ccc(-c3cccc(C(=O)O)c3)o2)cc1OC	3.33%
COc1ccc(NC(C)C(=O)Nc2cc(C(F)(F)F)ccc2N2CCOCC2)c(OC)c1 (stereo not drawn)	-19.2%
COC(=O)C1CCN(C(=O)/C=C/c2ccccc2)CC1	4.21%
CC(Sc1nc(-c2ccccc2)cc(C(F)(F)F)n1)C(=O)N1CCCCC1 (stereo not drawn)	-17.9%
